Data on 116 compounds can be found in PubChem BioAssay AID493240 (Broad Institute, 2011).

Among all 1,300 compounds or so, about 270 (21%) were called active. No rule for the calls is given here. Only a sample is shown. Measured potencies and affinities stand elsewhere.

This assay is described as follows: cytotoxicity in parental SK-MEL-5 melanoma cells – cell-based, CellTiter-Glo, cherry-picked, set 3, orthogonal assay for MITF inhibitor project, dose response (AID 493240). Particulars: SK-MEL-5 viability, ATP luminescence (CellTiter-Glo), 24 h; series mostly up to 35 µM. (In general: In ATP-based viability assays light output follows the ATP content of the culture.)
In the case of `COc1cccc(/C=N/Nc2nc3ccccc3[nH]2)c1OC`, the result was inactive.
Under `O=C(Nc1ccc(-c2cn3c(n2)SCC3)cc1)c1ccco1` stands “inactive”.
Under `NNC(=O)c1cc2ccccc2cc1O` stands “inactive”.
Under `CN(CC(=O)N1CCCCCC1)S(=O)(=O)c1ccccc1` stands “inactive”; under `COC(=O)C1=C(CN2CCCc3ccccc32)NC(=O)NC1c1ccc(F)cc1` (stereo unspecified), “inactive”.
As for `O=Cc1ccc(N2Cc3ccccc3C2)cc1`, the outcome was inactive.
Then `Cc1ccc(C(=O)c2coc3ccc(O)c(Cl)c23)cc1`, with “inactive”.
Then `COCc1cc(C)nc2sc(C(=O)Nc3cccc(OC)c3)c(N)c12`, with “inactive”; and `COc1ccc(CNC(=O)CN2C(=O)C3C4C=CC(C4)C3C2=O)cc1` (stereo unspecified), with “inactive”; and `CN(C)CC1CC/C(=C\c2ccc(O)cc2)C1=O` (stereo unspecified), with “inactive”.
Regarding `Cc1cc(NC(=O)c2ccc(Cl)cc2Cl)no1`, the result was inactive.
With `N/C(=N\OC(=O)c1ccncc1)c1cccc([N+](=O)[O-])c1`, the result was inactive.
Then `O=[N+]([O-])/C=C\c1ccc(N2CCOCC2)cc1`, with “inactive”; and `COc1cccc2sc(N3CCN(C(=O)c4ccc([N+](=O)[O-])o4)CC3)nc12`, with “inactive”; and `Oc1c(Cl)cc(Cl)cc1/C=N/Nc1ncc(Br)cn1`, with “inactive”.
Under `O=C(Cc1cccs1)NCc1ccc(Cl)cc1Cl` stands “inactive”; under `c1ccc(OCc2nc3ccccc3[nH]2)cc1`, “inactive”; under `CC(=O)c1c(C)[nH]c(C(=O)Nc2ccc(C)c(C)c2)c1C`, “inactive”.
As for `BrC(=C\c1ccccc1)/C=N/n1cnnc1`, the outcome was inactive.
Then `CN(C(=O)/C=C/c1ccc([N+](=O)[O-])s1)c1ccccc1`, with “inactive”; and `O=[N+]([O-])c1ccc(/C=N/n2c(CO)nc3ccccc32)s1`, with “inactive”; and `Nc1nc2ccccc2n1/N=C/c1ccc(-c2ccccc2)o1`, with “inactive”.
Then `Cc1cc2ncn(/N=C/c3ccc([N+](=O)[O-])o3)c2cc1C`, with “inactive”; and `Cc1ccc(C)c(-n2c3nc(=O)[nH]c(=O)c-3cc3cc([N+](=O)[O-])ccc32)c1`, with “inactive”.
For `O=C(Nc1ccc(F)c(Cl)c1)c1ccc2c(c1)OCO2`, the outcome was inactive.
Under `COc1ccccc1N1CCN(/N=C\c2ccccc2)CC1` stands “inactive”; under `CC(C)(C)N=Cc1cc(-c2ccccc2)sc1O`, “inactive”.
With `N#Cc1ccc(-c2cccnc2)nc1SCC(=O)c1ccccc1`, the result was inactive.
Then `COc1ccc(C(=O)Nc2nc3ccc(OC)cc3s2)cc1`, with “inactive”; and `CC(=C/c1ccco1)/C=N/N1CCN(c2ccccc2)CC1`, with “inactive”; and `CCCN(CC(=O)Nc1ccccc1C)C(=O)CCl`, with “inactive”.
Under `Cc1nc(-c2ccccn2)sc1C(=O)Nc1ccc(F)cc1F` stands “inactive”; under `CC(=O)Nc1cccc2c1Cc1ccccc1-2`, “inactive”; under `COc1ccc(N/C=C\C(=O)c2ccc3ccccc3c2)cc1`, “inactive”.
Under `Cc1c(NC(=O)c2ccc([N+](=O)[O-])o2)cccc1-c1nc2ncccc2o1` stands “inactive”; under `CCN(CC)S(=O)(=O)c1cccc(C(=O)N/N=C(\C)c2ccc(O)cc2O)c1`, “inactive”.
As for `CCCCCCN1C=CC(=C2C(=O)c3ccccc3C2=O)C=C1`, the outcome was inactive.
Under `CC(C)CC(=O)NC(c1cccs1)c1ccc2cccnc2c1O` (stereo unspecified) stands “inactive”; under `COCCN(C(=O)CCl)C(C(=O)NC1CCCCC1)c1ccccc1C` (stereo unspecified), “inactive”; under `COc1ccc(/C=C/C(=O)NC(=S)N2CCN(c3ccccc3OC)CC2)cc1`, “inactive”.
On to `O=C(/C=C/c1ccccc1Cl)NC1CCCCC1`, for which the outcome was inactive.
As to `COCCn1c(C)cc(C(=O)CSc2nnc(C)s2)c1C`, the result was inactive.
Then `c1ccc(CSc2nnc(-c3ccco3)n2Cc2ccco2)cc1`, with “inactive”; and `N#Cc1c(NC(=O)CSc2ncn[nH]2)sc2c1CCCC2`, with “inactive”; and `COc1ccc(-c2cc(-c3ccc(OC)c(OC)c3)n[nH]2)c(O)c1`, with “inactive”.
Then `CCCC1=Nc2cc(C(=O)NCCN3CCCC3)ccc2Sc2ccccc21`, with “inactive”; and `N#CC(C#N)=C1C=CC=CN1/C(=C\c1ccco1)C(=O)c1ccc(Cl)cc1`, with “inactive”.
As for `O=C(Nc1ccc2c(c1)OCCO2)c1coc2ccccc2c1=O`, the result was inactive.
Then `O=C(NCc1ccccc1)NC1(C(=O)Nc2ccc3c(c2)OCCO3)CCCCC1`, with “inactive”; and `COc1ccc(N(CC(=O)NCC2CCCO2)S(=O)(=O)c2ccccc2)cc1OC` (stereo unspecified), with “inactive”; and `CCOC(=O)/C=c1\s/c(=C\c2ccc3cc(OC)ccc3c2)c(=O)n1CC(=O)NCC1CCCO1` (stereo unspecified), with “inactive”.
For the compound `COc1ccc(/C=N/NC(=O)Cc2cccs2)cc1`, the result was inactive.
On to `CC(C)(C)C(=O)Cn1ncc(Br)c(Br)c1=O`, for which the outcome was inactive.
With `Cn1cc(C(=O)CCl)c2ccccc21`, the outcome was inactive.
With `Cc1ccc2c(C(=O)CCl)c(C)[nH]c2c1`, the outcome was inactive.
Then `COc1ccccc1N1C(=O)N(C(C)=O)C2C1Nc1ccccc1N2C` (stereo unspecified), with “inactive”; and `Cc1cccc(OCc2nc3ccccc3n2C)c1`, with “inactive”; and `Cc1nc(NC(=O)C2CC2)sc1C(=O)Nc1ccccc1Cl`, with “inactive”.
Then `CCOc1ccc(N=C(C)C2=C(O)c3ccccc3C2=O)cc1`, with “inactive”; and `O=C(CC(=O)c1ccccc1)Nc1ccccc1`, with “inactive”; and `CCCCOC(=O)Nc1ccc2c(C)cc(=O)oc2c1`, with “inactive”.
For the compound `COc1ccc(S(=O)NC2CCCCC2)c(OC)c1C` (stereo unspecified), the outcome was inactive.
Consider `COc1cc(CN2CCC(Cc3ccccc3)CC2)cc(OC)c1OC`, for which the outcome was inactive.
Under `CCOC(=O)C1(Cc2cccc(OC)c2)CCCN(C(=O)CSC)C1` (stereo unspecified) stands “inactive”; under `CC(C)(C)c1ccc(C(=O)N2CCCCCC2=O)cc1`, “inactive”; under `C=CC[n+]1c(-c2ccc(C)cc2)csc1Nc1ccc(NC(C)=O)cc1`, “inactive”.
Under `CC(C)(C)c1ccc(OCCCNCc2ccccc2)cc1` stands “inactive”; under `O=C1c2ccccc2C(=O)N1CCOc1ccccc1`, “inactive”; under `CCOC(=O)c1cc(-c2ccc(OC)cc2)n[nH]1`, “inactive”.
Under `COc1ccc(C(=O)Nc2ccc(C)cn2)c(OC)c1` stands “inactive”.
Consider `O=C(N/N=C/c1ccccn1)c1cc([N+](=O)[O-])cc([N+](=O)[O-])c1`, for which the outcome was inactive.
Then `COc1ccc(C(C(=O)NC2CCCCC2)N(C(=O)CCl)c2ccc(OC)cc2)cc1` (stereo unspecified), with “inactive”; and `COc1ccc(N(C(=O)CCl)C(C(=O)NC2CCCCC2)c2cccnc2)cc1` (stereo unspecified), with “inactive”; and `O=C1c2ccccc2S(=O)(=O)N1Cc1nc2ccccc2s1`, with “inactive”.
`CCn1c(C)cc(C(=O)CN2C(=O)c3ccccc3S2(=O)=O)c1C`: the result was inactive.
In the case of `CCCC(=O)NC(c1ccc(OC)c(OC)c1)c1cc(Cl)c2cccnc2c1O` (stereo unspecified), the outcome was inactive.
Under `Cn1cc([N+](=O)[O-])c(C(=O)Nc2nc(-c3ccc(Cl)cc3)cs2)n1` stands “inactive”; under `O=C(Nc1nc(-c2ccccn2)cs1)c1ccc(F)c(S(=O)(=O)N2CCOCC2)c1`, “inactive”; under `CC1CCCCC1NC(=O)/C(C#N)=C/C=C/c1ccccc1[N+](=O)[O-]` (stereo unspecified), “inactive”.
Under `OCC1OC(n2cnc3c(NCc4ccco4)ncnc32)C(O)C1O` (stereo unspecified) stands “inactive”; under `COc1cccc(/C=N/NC(=O)CN2CC(c3ccccc3)CC2=O)c1OC` (stereo unspecified), “inactive”; under `CCN1CCc2c(sc(NC(=O)c3ccc(S(=O)(=O)N4CCCCCC4)cc3)c2C(=O)NC)C1`, “inactive”.
Under `Cc1scc(C(=O)N/N=C/c2ccc([N+](=O)[O-])o2)c1C` stands “inactive”; under `O=[N+]([O-])c1ccc(Sc2cc[n+]([O-])c3ccccc23)c([N+](=O)[O-])c1`, “inactive”.
Regarding `Cc1ccc(SCCSc2ncccn2)cc1`, the outcome was inactive.
`O=C(O)C1CCN(C(=O)OCc2ccccc2)CC1`: the outcome was inactive.
Then `COc1cc(C2C(C#N)=C(N)Oc3cc(N(C)C)ccc32)cc2c1OCO2` (stereo unspecified), with “inactive”.
Then `O=C(O)c1cc2ccccc2c(N=Nc2cccnc2)c1O`, with “inactive”; and `Cc1cc(C)c2c(N)c3cccc(C)c3nc2n1`, with “inactive”.
Under `CC(=O)Nc1ccc(-c2nc3ccccc3o2)cc1` stands “inactive”; under `OCCNc1c2ccccc2nc2ccccc12`, “inactive”.
Consider `Cc1nn2c(N)c(-c3ccccc3)cnc2c1-c1ccccc1`, for which the result was inactive.
Then `COc1ccc(-c2nc(-c3ccncc3)no2)cc1OC`, with “inactive”; and `C=Cc1ncc(OC)c2c1[nH]c1ccccc12`, with “inactive”; and `Cc1ccc(NC(=O)CN(C)C(=O)Cn2ncc(Cl)c(Cl)c2=O)cc1`, with “inactive”.
`O=C(/C=C/NNC(=O)c1ccccc1)c1ccc([N+](=O)[O-])cc1`: the result was inactive.
Consider `COc1ccc(/C=C/c2cc(C(F)(F)F)on2)cc1`, for which the outcome was inactive.
Then `O=[N+]([O-])c1ccc(-n2nnnc2-c2ccccc2)c([N+](=O)[O-])c1`, with “inactive”.
For the compound `CCN(CC)S(=O)(=O)c1cccc(C(=O)N/N=C/c2ccc([N+](=O)[O-])o2)c1`, the outcome was inactive.
Under `Cc1ccc(OCC(=O)N/N=C/c2ccc([N+](=O)[O-])o2)cc1` stands “inactive”; under `Cc1ccccc1OCC(=O)N/N=C/c1ccc([N+](=O)[O-])o1`, “inactive”; under `O=C(N/N=C/c1ccc([N+](=O)[O-])o1)c1cc2ccccc2o1`, “inactive”.
Under `O=C(CNc1ccc2ccccc2c1)N/N=C/c1ccc([N+](=O)[O-])o1` stands “inactive”; under `Cc1cc(C(=O)N/N=C/c2ccc([N+](=O)[O-])o2)c(C)o1`, “inactive”; under `Cc1cc(C)cc(OCC(=O)N/N=C/c2ccc([N+](=O)[O-])o2)c1`, “inactive”.
Under `O=C(CNc1cccc([N+](=O)[O-])c1)N/N=C/c1ccc([N+](=O)[O-])o1` stands “inactive”; under `O=c1c2ccccc2cnn1CCOc1ccccc1`, “inactive”.
Take `CC(C)c1nnc(NC(=O)CCC2CCCCC2)s1`: the outcome was inactive.
Then `c1cc(CSc2nnc(-c3ccc4c(c3)OCO4)o2)ccn1`, with “inactive”; and `COCCNC(=O)/C(C#N)=C/c1cccc(/C=C(\C#N)C(=O)NCCOC)c1`, with “inactive”.
Take `Cc1ccc(C2=NN(C(=O)CCl)C(c3cccs3)C2)o1` (stereo unspecified): the result was inactive.
Under `Cc1ccc([N+](=O)[O-])cc1N1C(=O)CS/C1=N\NC(=O)c1cccnc1` stands “inactive”.
Under `CC(=O)COc1ccc2cc(-c3ccccc3)c(=O)oc2c1` stands “inactive”; under `O=[N+]([O-])c1ccccc1OCCOc1ccccc1[N+](=O)[O-]`, “inactive”; under `CCOC(=O)C1(Cc2ccccc2)CCCN(CCCn2cccn2)C1` (stereo unspecified), “inactive”.
Under `CN(Cc1ccccc1)C1=CC(=[N+]2CCCCC2)CC(C)(C)C1` stands “inactive”.
